Compounds without any hit were thinned out: in the full panel of roughly 83,000, 20% have a hit.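 The test compound was applied at a single concentration to cells in 96-well plates for 48 hours, and percent growth was recorded.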 Calls of active or inactive are those of the source. Rule for the calls: active = growth percent below 10; inactive = the rest.
Tests used:
Experiment in all cases: NCI-60 one-dose screen, 48 h (100 = growth as untreated, 0 = no growth, -100 = all killed)
Conditions in all cases: 10 µM unless noted
[1] = system: HCT-15 colon
[2] = system: HT29 colon
[3] = system: SNB-75 CNS
[4] = system: SNB-19 CNS
[5] = system: U251 CNS
[6] = system: PC-3 prostate
[7] = system: SK-MEL-5 melanoma
[8] = system: UACC-62 melanoma
[9] = system: LOX IMVI melanoma
[10] = system: SK-MEL-2 melanoma
[11] = system: EKVX NSCLC
[12] = system: SN12C renal
[13] = system: UO-31 renal
[14] = system: TK-10 renal
[15] = system: ACHN renal
[16] = system: CAKI-1 renal
[17] = system: CCRF-CEM leukemia
[18] = system: MOLT-4 leukemia
[19] = system: A498 renal

Measured: growth

CN(C)c1ccc(/C=C(\C#N)c2nc3ccccc3n2C)cc1
inactive: [1] 28.5% | [2] 13.7% | [4] 68.6% | [5] 30.3% | [6] 35.7% | [7] 14.5% | [8] 35% | [9] 46.2% | [10] 46.6% | [11] 28.3% | [12] 54% | [13] 46.2% | [14] 37.7% | [15] 55.3% | [16] 13.7% | [17] 31.2% | [18] 29.5%
active: [3] 7.56%

Nc1ccc(N(O)/C=C2\C=CC=CC2=O)cc1N
inactive: [1] 87% | [2] 172% | [3] 104% | [4] 102% | [5] 94.1% | [6] 69.6% | [7] 76.3% | [8] 66.1% | [9] 48.8% | [10] 108% | [11] 96.4% | [12] 101% | [13] 62.5% | [14] 133% | [15] 76.3% | [16] 100% | [19] 88.9% | [17] 57.6% | [18] 73%

Cc1cc(C)cc(NC(=O)Cn2nncc2CN2C(=O)CSC2=O)c1
inactive: [1] 99.4% | [2] 108% | [3] 95.1% | [4] 100% | [5] 102% | [6] 100% | [7] 103% | [8] 94% | [9] 91.3% | [10] 106% | [11] 90.3% | [12] 103% | [13] 99.7% | [14] 99.8% | [15] 99.6% | [16] 95.2% | [19] 118% | [17] 113% | [18] 105%

CC(=O)N(C)c1ccc(Nc2cc(C)[nH]c3ccc4ncnc4c23)cc1
active: [18] 1.82%
inactive: [1] 82.5% | [2] 48% | [3] 55% | [4] 58.7% | [5] 49.9% | [6] 50.5% | [7] 51.4% | [8] 62.7% | [9] 36.1% | [10] 116% | [11] 79.4% | [12] 61.7% | [14] 79.3% | [15] 55.4% | [16] 80.3% | [19] 78.5% | [17] 28.9%

CNCc1cccc2c1OCCOCCOCCC(C)S(=O)(=O)c1ccc(cc1)-c1cnc(N)c(n1)C(=O)N2 (stereo not drawn)
inactive: [1] 17.8% | [2] 15.1% | [3] 10.5% | [4] 53.8% | [5] 19.2% | [6] 32.3% | [7] 78.8% | [8] 60.6% | [9] 48.8% | [10] 75.2% | [11] 52.3% | [12] 45.9% | [13] 44.4% | [14] 66.8% | [15] 18.9% | [16] 18.6% | [18] 16.4%
active: [19] 6.01% | [17] 2.12%

CN1CCN(Cc2ccc(NC(=O)c3cncc(C#Cc4cnc5cccnn45)c3)cc2C(F)(F)F)CC1
inactive: [8] 10%
active: [1] 5.63% | [2] 1.67% | [3] -68.8% | [4] 9.4% | [5] 5.83% | [6] 5.62% | [7] 1.22% | [9] -16.2% | [10] -58.6% | [11] -39.1% | [12] 3.05% | [14] -4.27% | [15] 5.04% | [16] 5.93% | [19] -33.1% | [17] 5.9% | [18] -1.76%

O=C(OCc1ccc2c(Cl)cc(Cl)c(O)c2n1)c1cc2ccccc2[nH]1
active: [1] -50.2% | [2] -81.1% | [3] -94.8% | [5] -92.6% | [6] -79.8% | [7] -97.6% | [8] -70.7% | [9] -91.2% | [10] -54.6% | [11] -71.9% | [12] -60.6% | [13] -100% | [14] -94.1% | [15] -96.7% | [16] -98% | [19] -78.4% | [17] 0% | [18] -8.99%
inactive: [4] 34.8%

COc1ccc2[nH]c(C(=O)OCc3ccc4cccc(O)c4n3)cc2c1
active: [1] -43.8% | [2] -73.1% | [3] -29.1% | [6] -55.7% | [7] -56.9% | [8] -81% | [9] -89.1% | [10] -20.3% | [12] -74.8% | [13] -100% | [14] -89.2% | [15] -98.4% | [16] -97.6% | [17] 4.41% | [18] -11.5%
inactive: [4] 50.8% | [5] 22.1% | [19] 36.5%

COc1cc2nccc(Oc3ccc(NC(=O)C4(C(=O)Nc5ccc(F)cc5)CC4)cc3)c2cc1O
inactive: [1] 61.8% | [2] 95.1% | [3] 34% | [4] 82% | [5] 66% | [6] 57.1% | [7] 66.4% | [8] 34.8% | [9] 39.8% | [10] 88.1% | [11] 71.1% | [12] 30.5% | [13] 54.4% | [14] 76.8% | [15] 67.8% | [16] 78.1% | [19] 59.4% | [17] 29% | [18] 44.9%

COc1cc2nccc(Oc3ccc(NC(=O)C4(C(=O)Nc5ccc(F)cc5)CC4)cc3)c2cc1Oc1ccc(N)cn1
active: [2] 9.65% | [3] -12.5% | [8] 5.29% | [19] -20.9%
inactive: [1] 27.9% | [4] 54.5% | [5] 33.6% | [6] 24.5% | [7] 39.2% | [9] 10.7% | [10] 54.3% | [11] 15.9% | [12] 14.8% | [13] 19.8% | [14] 36.3% | [15] 18.6% | [16] 43.5% | [17] 61.2% | [18] 29.5%

O=C1Cc2c([nH]c3ccc([N+](=O)[O-])cc23)-c2ccccc2N1
inactive: [4] 20.8% | [8] 11.4% | [11] 17.1% | [12] 44.1% | [14] 12% | [15] 11.5% | [16] 16.4%
active: [1] 5.02% | [2] 4.95% | [3] -7.52% | [5] 8.97% | [6] 9.61% | [7] -47.2% | [9] 9.02% | [10] -21.5% | [19] -5.07% | [17] 1.61% | [18] 2.18%

FC(F)(F)c1ccc(/C=N/Nc2nnc3n2N=C(c2ccc(Cl)cc2)CS3)cc1
active: [3] -24.9%
inactive: [1] 79.9% | [2] 70.1% | [4] 20.3% | [5] 60.4% | [6] 53.1% | [7] 76.4% | [8] 55.1% | [9] 82.8% | [10] 84.2% | [11] 66.3% | [12] 57.8% | [14] 53.1% | [16] 63.5% | [19] 69.9% | [17] 99.4% | [18] 79.5%

CCN(C)CCCOc1ccc(/C(=C(\C)Cc2cccc(OC)c2)c2ccc(OC(C)=O)cc2)cc1
inactive: [1] 101% | [2] 102% | [3] 81.7% | [4] 102% | [5] 97.1% | [6] 98.1% | [7] 99.1% | [8] 98.4% | [9] 97.2% | [10] 103% | [11] 92.5% | [12] 95% | [13] 92% | [14] 95% | [15] 104% | [16] 94.9% | [19] 94.3% | [17] 96.6% | [18] 103%

Fc1ccc2c(CN3CCO[C@H](COc4cccc(Cl)c4)C3)c[nH]c2c1
inactive: [1] 59.1% | [2] 47.4% | [3] 59% | [4] 56.8% | [5] 44.7% | [6] 36.7% | [7] 63.4% | [8] 60.2% | [9] 45.9% | [10] 71.1% | [11] 74.3% | [12] 49.1% | [13] 51.4% | [14] 22.1% | [15] 46.8% | [16] 65.3% | [19] 53.9% | [17] 38.5% | [18] 25.9%

C=C(C)[C@@H]1CC[C@]2(C)[C@H](CC=C3[C@@H]4C[C@](C)(C(=O)N5CCN(C)CC5)CC[C@]4(C)CC[C@]32C)[C@@]1(C)CCC#N
inactive: [1] 38.2% | [2] 33.2% | [3] 79.1% | [4] 89.4% | [5] 50% | [6] 30.6% | [7] 18.9% | [8] 53.5% | [9] 47.6% | [10] 76.4% | [11] 85.6% | [12] 75.2% | [13] 66.1% | [14] 75.8% | [15] 80.4% | [16] 63% | [19] 97% | [17] 34.1% | [18] 32.1%

Source: PubChem BioAssay (NCI)
